Measured values: PubChem BioAssay
Measured potencies and affinities stand elsewhere. Unmarked numbers belong to inactive results.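 How the source made its calls: active means a dose-response fit showing signal loss, with half-maximal concentration no higher than twice the top tested dose; inconclusive means flat fit between 30% and 70% signal loss, or poor fit; inactive means the rest.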

Test: HepG2 cell cytotoxicity, dose response, cytotoxicity control, cherry-picks, set 2 (AID 687002)
Conditions: HepG2 viability, ATP luminescence (CellTiter-Glo), 48 h; series mostly up to 26 µM; activity change, negative = cytotoxicity: at the top concentration

SMILES	activity change, negative = cytotoxicity
COCCNC(=O)C[C@H]1CC[C@@H]2[C@H](COC[C@H](O)CN2S(=O)(=O)c2ccccc2C)O1	-3.36%
COc1ccccc1NC(=O)N[C@H]1CC[C@@H](CCn2cc(-c3ccccc3OC)nn2)O[C@@H]1CO	2.4%
CC(C)NC(=O)Nc1ccc2c(c1)C(=O)N([C@H](C)CO)C[C@@H](C)[C@H](CN(C)C(=O)Nc1ccccc1)OCCCC[C@@H](C)O2	-7.18%
CCCNC(=O)N1C[C@@H](O)COC[C@H]2O[C@H](CC(=O)N3CCN(C)CC3)CC[C@@H]21	7.49%
CCS(=O)(=O)NCC[C@@H]1CC[C@@H](NS(=O)(=O)c2cccc(F)c2)[C@@H](CO)O1	-5.15%
CO[C@@H]1CN(C)C(=O)c2ccc(NC(=O)C3CC3)cc2OC[C@H](C)N(Cc2ccc(F)cc2)C[C@H]1C	3.56%
CC=Cc1ccc2n(c1=O)C[C@@H]1[C@@H](CO)[C@H](C(=O)N3CCCCC3)N(Cc3ccccc3)[C@H]21 (mixture of isomers)	-10.8%
CCC(=O)N(C)C[C@H]1Oc2cc(C#CC(C)(C)O)ccc2S(=O)(=O)N([C@H](C)CO)C[C@@H]1C	3.94%
C[C@@H]1CN([C@H](C)CO)C(=O)c2cc(NS(=O)(=O)c3ccccc3)ccc2O[C@H]1CN(C)C(=O)NC1CCCCC1	-0.013% [at 23.5 µM]
CCC(=O)N[C@H]1C=C[C@@H](CC(=O)OC)O[C@@H]1CO	0.886%
C[C@@H]1CN([C@@H](C)CO)C(=O)CCCn2nncc2CO[C@H]1CN(C)Cc1cccc(C(F)(F)F)c1	11.7%
C[C@H](CO)N1C[C@H](C)[C@H](CN(C)C(=O)Nc2cccc3ccccc23)Oc2ccc(NC(=O)Nc3ccccc3)cc2C1=O	4.88%
O=C(C[C@@H]1C=C[C@@H](NC(=O)C2CCC2)[C@H](CO)O1)NC1CCC1	2.65%
CO[C@H]1CN(C)C(=O)c2cc(NC(=O)C3CCOCC3)ccc2OC[C@@H](C)NC[C@H]1C	10.5% [at 23.5 µM]
CC(C)NC(=O)NCC[C@@H]1CC[C@@H](NC(=O)CN(C)C)[C@@H](CO)O1	2.66%
C[C@@H]1CCCCO[C@@H](CN(C)Cc2ccc3c(c2)OCO3)[C@@H](C)CN([C@H](C)CO)C(=O)c2cc(NS(=O)(=O)c3ccc(F)cc3)ccc2O1	1.55% [at 23.5 µM]
Cc1ccc(C)c(NC(=O)C2CCCN2C(=O)NC2CCCCC2)c1 (stereo not given)	1.11%
CCCNC(=O)N(C)C[C@@H]1Oc2ncc(C#CC3CCCCC3)cc2C(=O)N([C@H](C)CO)C[C@@H]1C	9.55%
O=C(C[C@H]1CC[C@H](NC(=O)Nc2ccc(C(F)(F)F)cc2)[C@H](CO)O1)NCc1cccc(F)c1	-11.1%
CCc1ccc(NC(=O)C2NC(=O)CC2c2ccccc2)cc1 (stereo not given)	31.2% [at 42 µM]

SMILES	activity change, negative = cytotoxicity
CNC(=O)C[C@@H]1CC[C@H]2[C@@H](COC[C@H](O)CN2C(=O)Nc2ccc3c(c2)OCO3)O1	12.1%
O=C(N[C@H]1CC[C@@H](CCn2cc(-c3ccccc3)nn2)O[C@@H]1CO)c1cnccn1	32.5%
CC(=O)N1[C@@H](CO)[C@H](c2ccc(-c3ccccc3)cc2)[C@@H]1CNC(=O)C1CC1	-4.26%
O=C(CSc1ncnc2c1cnn2-c1ccc(F)cc1)NC1CCCC1	8.78%
O=C(Nc1ccc(F)cc1)N1C[C@@H]2[C@H](c3ccccc31)[C@H](CO)N2Cc1cocn1	5.14%
CC(=O)NC[C@@H]1[C@@H](c2ccc(C3=CCCC3)cc2)[C@@H](CO)N1C(=O)NC(C)C	1.95%
C[C@H](CO)N1C[C@H](C)[C@@H](CN(C)C(=O)c2cccc(F)c2)Oc2cc(-c3cncnc3)ccc2S1(=O)=O	-2.09%
CCCNC(=O)N(C)C[C@@H]1Oc2ncc(C#CCc3ccccc3)cc2C(=O)N([C@@H](C)CO)C[C@@H]1C	-1.47%
CCC(=O)N1[C@H](CO)[C@H](c2ccccc2)[C@H]1CN(CC)C(=O)c1cccc(F)c1	2.73%
CNC(=O)C[C@H]1CC[C@H]2[C@H](COc3ccc(NC(=O)c4cc(C)on4)cc3C(=O)N2C)O1	0.86% [at 23.5 µM]
C[C@@H]1CN([C@H](C)CO)C(=O)c2cc(NC(=O)Nc3cccc4ccccc34)ccc2O[C@@H](C)CCCCO[C@@H]1CN(C)Cc1ccc2c(c1)OCO2	8.19%
Cc1nnc(NC(=O)CSc2ncnc3c2cnn3-c2ccccc2C)s1	0.549%
O=C(NC[C@H]1[C@@H](c2ccccc2)[C@@H](CO)N1C(=O)C1CCC1)NC1CCCC1	0.195%
O=C(NCC[C@H]1CC[C@@H](NS(=O)(=O)c2ccc(F)cc2)[C@H](CO)O1)c1ccc2c(c1)OCO2	6.44%
CO[C@@H]1CN(C)C(=O)c2ccc(NC(=O)NC(C)C)cc2OC[C@H](C)NC[C@@H]1C	-1.9%
COc1ccc(NC(=O)N(C)C[C@@H]2OCCCC[C@H](C)Oc3ccc(NC(=O)Nc4ccc5c(c4)OCO5)cc3C(=O)N([C@H](C)CO)C[C@@H]2C)cc1	6.57%
COc1ccc(-c2cnc3c(c2)C(=O)N([C@H](C)CO)C[C@H](C)[C@H](CN(C)Cc2ccc(F)cc2)O3)cc1	0.022%
Cc1cc(C(=O)NC(=S)Nc2ccccc2N2CCCC2)ccc1[N+](=O)[O-]	5.33%
COc1ccccc1CNC(=O)COc1ccc2c(c1)CCC2	-1.83%
CCC(=O)N1C[C@H](O)COC[C@@H]2O[C@@H](CC(=O)NCc3ccccc3Cl)CC[C@H]21	5.25%
